Changes are numbered by the printed parent chain.
Columns and labels:
Experiment in all cases: yeast three-hybrid, YBZ-1, SC-Leu-His + 0.5 mM 3-AT, 4 days
Conditions in all cases: tags: N-Gal4 AD-HA kept; label: inside an RPR1-promoter hybrid RNA with tandem MS2 sites; ssRNA
PUM1 PUF domain R3-FSR = PUM1 PUF domain R3-FSR (Homo sapiens, UniProt Q14671 828-1176, C935F;R936S;Q939R)
Summary of the method: (§1)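 Matching RNA elements and Pumilio-1 PUF domain libraries, randomized at the three base-contacting residues of every repeat, were co-expressed from a centromeric plasmid in strain YBZ-1 (LexA–MS2 coat fusion, HIS3 reporter). The repeat regions were PCR-amplified and Illumina-sequenced from cells grown four days on SC-Leu (input) or SC-Leu-His + 0.5 mM 3-AT (selection). The interaction score is the log change in variant frequency from input to selection. It is computed in log2, with a pseudocount of 1 for absent variants.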

PUM1 PUF domain R4-LGL = PUM1 PUF domain R4-LGL (Homo sapiens, UniProt Q14671 828-1176, N971L;H972G;Q975L)
Summary of the method: as §1

PUM1 PUF domain R6-FYQ = target: T1, PUM1 PUF domain R6-FYQ (Homo sapiens, UniProt Q14671 828-1176, N1043F)
T1 sequence: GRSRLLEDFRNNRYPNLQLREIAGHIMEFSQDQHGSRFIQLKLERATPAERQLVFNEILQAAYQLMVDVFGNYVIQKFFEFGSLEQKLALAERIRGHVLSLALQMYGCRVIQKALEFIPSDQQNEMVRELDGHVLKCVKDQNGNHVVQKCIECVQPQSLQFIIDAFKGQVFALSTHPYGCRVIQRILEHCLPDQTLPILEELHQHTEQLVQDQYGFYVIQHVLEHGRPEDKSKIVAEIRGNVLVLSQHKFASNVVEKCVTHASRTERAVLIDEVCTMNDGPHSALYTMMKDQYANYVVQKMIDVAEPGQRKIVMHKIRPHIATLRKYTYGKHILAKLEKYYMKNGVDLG
Summary of the method: as §1

PUM1 PUF domain R6-LWG = target: T2, PUM1 PUF domain R6-LWG (Homo sapiens, UniProt Q14671 828-1176, N1043L;Y1044W;Q1047G)
T2 sequence: T1 sequence with F216L, Y217W, Q220G
Summary of the method: as §1

PUM1 PUF domain R6-QYS = target: T3, PUM1 PUF domain R6-QYS (Homo sapiens, UniProt Q14671 828-1176, N1043Q;Q1047S)
T3 sequence: T1 sequence with F216Q, Q220S
Summary of the method: as §1

PUM1 PUF domain R4-SLS = PUM1 PUF domain R4-SLS (Homo sapiens, UniProt Q14671 828-1176, N971S;H972L;Q975S)
Summary of the method: as §1

PUM1 PUF domain R7-RRV = PUM1 PUF domain R7-RRV (Homo sapiens, UniProt Q14671 828-1176, S1079R;N1080R;E1083V)
Summary of the method: as §1

PUM1 PUF domain R7-DHV = PUM1 PUF domain R7-DHV (Homo sapiens, UniProt Q14671 828-1176, S1079D;N1080H;E1083V)
Summary of the method: as §1

PUM1 PUF domain R5-RAD = PUM1 PUF domain R5-RAD (Homo sapiens, UniProt Q14671 828-1176, C1007R;R1008A;Q1011D)
Summary of the method: as §1

PUM1 PUF domain R5-LYD = PUM1 PUF domain R5-LYD (Homo sapiens, UniProt Q14671 828-1176, C1007L;R1008Y;Q1011D)
Summary of the method: as §1

PUM1 PUF domain R5-NAV = PUM1 PUF domain R5-NAV (Homo sapiens, UniProt Q14671 828-1176, C1007N;R1008A;Q1011V)
Summary of the method: as §1

PUM1 PUF domain R5-QCL = PUM1 PUF domain R5-QCL (Homo sapiens, UniProt Q14671 828-1176, C1007Q;R1008C;Q1011L)
Summary of the method: as §1

PUM1 PUF domain R5-EGE = PUM1 PUF domain R5-EGE (Homo sapiens, UniProt Q14671 828-1176, C1007E;R1008G;Q1011E)
Summary of the method: as §1

PUM1 PUF domain R3-RVQ = PUM1 PUF domain R3-RVQ (Homo sapiens, UniProt Q14671 828-1176, C935R;R936V)
Summary of the method: as §1

PUM1 PUF domain R3-GHF = PUM1 PUF domain R3-GHF (Homo sapiens, UniProt Q14671 828-1176, C935G;R936H;Q939F)
Summary of the method: as §1

PUM1 PUF domain R7-IFV = PUM1 PUF domain R7-IFV (Homo sapiens, UniProt Q14671 828-1176, S1079I;N1080F;E1083V)
Summary of the method: as §1

PUM1 PUF domain R4-LFW = PUM1 PUF domain R4-LFW (Homo sapiens, UniProt Q14671 828-1176, N971L;H972F;Q975W)
Summary of the method: as §1

Question: With “GGCUAGAACUAGUGGAUCCCCCGGCGCCCGGCGGCUCGAGCCCGGGUAAGUGUAAGUAGUCUGCAUGCCGCCGGGCGCCAUGCCUGCAGGUCGACUCUAGAAAACAUG” as the sequence, how does the binding signal (PUM1 PUF domain R3-FSR) read?
Answer: 3.48 log2 enrichment (interaction score)

Question: Which binding signal (PUM1 PUF domain R4-LGL) does the source give for “GGCUAGAACUAGUGGAUCCCCCGGCGCCCGGCGGCUCGAGCCCGGGUAAGUGUAAAUAGUCUGCAUGCCGCCGGGCGCCAUGCCUGCAGGUCGACUCUAGAAAACAUG” here?
Answer: 3.33 log2 enrichment (interaction score)

Question: What about the binding signal (PUM1 PUF domain R6-FYQ) of the same sequence?
Answer: 4.7 log2 enrichment (interaction score)

Question: And the binding signal (PUM1 PUF domain R6-LWG)?
Answer: 6.16 log2 enrichment (interaction score)

Question: And the binding signal (PUM1 PUF domain R6-QYS)?
Answer: 3.68 log2 enrichment (interaction score)

Question: And the binding signal (PUM1 PUF domain R4-SLS)?
Answer: 2.39 log2 enrichment (interaction score)

Question: For “GGCUAGAACUAGUGGAUCCCCCGGCGCCCGGCGGCUCGAGCCCGGGUAAGUCUAAAUAGUCUGCAUGCCGCCGGGCGCCAUGCCUGCAGGUCGACUCUAGAAAACAUG”, which binding signal (PUM1 PUF domain R7-RRV) is on record?
Answer: 4.92 log2 enrichment (interaction score)

Question: “GGCUAGAACUAGUGGAUCCCCCGGCGCCCGGCGGCUCGAGCCCGGGUAAGUUUAAAUAGUCUGCAUGCCGCCGGGCGCCAUGCCUGCAGGUCGACUCUAGAAAACAUG” was tested. Which binding signal (PUM1 PUF domain R7-RRV) did it give?
Answer: 4.01 log2 enrichment (interaction score)

Question: And the binding signal (PUM1 PUF domain R7-DHV)?
Answer: 5.24 log2 enrichment (interaction score)

Question: What does the source list for “GGCUAGAACUAGUGGAUCCCCCGGCGCCCGGCGGCUCGAGCCCGGGUAAGUGUUAAUAGUCUGCAUGCCGCCGGGCGCCAUGCCUGCAGGUCGACUCUAGAAAACAUG”?
Answer: binding signal (PUM1 PUF domain R5-RAD): 1.31 log2 enrichment (interaction score); binding signal (PUM1 PUF domain R5-LYD): 3.06 log2 enrichment (interaction score); binding signal (PUM1 PUF domain R5-NAV): 2.55 log2 enrichment (interaction score)

Question: How did the binding signal (PUM1 PUF domain R5-RAD) turn out when “GGCUAGAACUAGUGGAUCCCCCGGCGCCCGGCGGCUCGAGCCCGGGUAAGUGUCAAUAGUCUGCAUGCCGCCGGGCGCCAUGCCUGCAGGUCGACUCUAGAAAACAUG” was run?
Answer: 2.61 log2 enrichment (interaction score)

Question: For “GGCUAGAACUAGUGGAUCCCCCGGCGCCCGGCGGCUCGAGCCCGGGUAAGUGUGAAUAGUCUGCAUGCCGCCGGGCGCCAUGCCUGCAGGUCGACUCUAGAAAACAUG”, which binding signal (PUM1 PUF domain R5-QCL) is on record?
Answer: 2.87 log2 enrichment (interaction score)

Question: And the binding signal (PUM1 PUF domain R5-NAV)?
Answer: 1.26 log2 enrichment (interaction score)

Question: And the binding signal (PUM1 PUF domain R5-EGE)?
Answer: 2.78 log2 enrichment (interaction score)

Question: Which results are given for “GGCUAGAACUAGUGGAUCCCCCGGCGCCCGGCGGCUCGAGCCCGGGUAAGUGUAAUUAGUCUGCAUGCCGCCGGGCGCCAUGCCUGCAGGUCGACUCUAGAAAACAUG”?
Answer: binding signal (PUM1 PUF domain R3-RVQ): 2.03 log2 enrichment (interaction score); binding signal (PUM1 PUF domain R3-GHF): 2.21 log2 enrichment (interaction score)

Question: For “GGCUAGAACUAGUGGAUCCCCCGGCGCCCGGCGGCUCGAGCCCGGGUAAGUAUAAAUAGUCUGCAUGCCGCCGGGCGCCAUGCCUGCAGGUCGACUCUAGAAAACAUG”, which binding signal (PUM1 PUF domain R7-IFV) is on record?
Answer: 2.59 log2 enrichment (interaction score)

Question: For “GGCUAGAACUAGUGGAUCCCCCGGCGCCCGGCGGCUCGAGCCCGGGUAAGUGUAUAUAGUCUGCAUGCCGCCGGGCGCCAUGCCUGCAGGUCGACUCUAGAAAACAUG”, which binding signal (PUM1 PUF domain R4-LFW) is on record?
Answer: 3.89 log2 enrichment (interaction score)

Reference: PMC8384837, “Expanding the binding specificity for RNA recognition by a PUF domain”
